For 57 compounds, Potency, viability change, negative = cytotoxic and activity change, negative = cytotoxicity results are on record in PubChem BioAssay (Tox21).

Inconclusive results are not listed. Values without a mark were called inactive. Calls of active or inactive are those of the source. The call rests on the fitted dose curve; in most records, active means well fitted cell-killing curve with a large enough effect in the repeat runs; inconclusive means weak or mixed curves, or effect the other way; inactive means flat fitted curve, though single readings scatter.

Assay [1] in a line: cAMP Responsive Elements (CRE) small molecule antagonists, cell-based qHTS assay: qHTS cell viability counter screen (AID 2060913). Further: nearly all actives have a fitted effect of over 40% in size. The method, boiled down:
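HEK293T CRE-bla, 2,000 cells/well, 18 h preincubation; cpd in DMSO + NKH477 0.25 uM final, 3 h 37 C/5% CO2; LiveBLAzer 2 h RT, then CellTiter-Glo 30 min RT, luminescence.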
In general terms: qHTS replaces the single test concentration by a dilution series.

Assay [2] is described as follows: cAMP Responsive Elements (CRE) small molecule agonists, cell-based qHTS assay: qHTS cell viability counter screen (AID 2060914). Further: nearly all actives have a fitted effect of over 50% in size. The method, boiled down: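 CRE-bla HEK293T cells in 10% dialyzed FBS medium were exposed to compounds for 3 h at 37C after 18 h plating. CellTiter-Glo was then added in the same wells, and luminescence was read after 30 min at room temperature.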
On the % scale 0 is the no-effect control and ±100 the full control effect; potency means the concentration at half of the fitted maximal effect.

Regarding `CO[Si](C)(OC)OC`, the Potency result in assay [1] and in assay [2] was “inactive” throughout.

As for `Cc1cc(O)cc2c1O[C@](C)(CCC[C@H](C)CCC[C@H](C)CCCC(C)C)CC2`, the Potency result in assay [1] and in assay [2] was “inactive” each time.

On to `CN(C)CCOC(=O)C(c1ccccc1)C1(O)CCCC1` (centres undefined), for which the Potency result in assay [1] and in assay [2] was “inactive” in each case.

As for `O=C1OC(CN2CCOCC2)CN1/N=C/c1ccc([N+](=O)[O-])o1` (centres undefined), the Potency entry in assay [1] and in assay [2] was “inactive” each time.

Turning to `O=C(O)CCCC(=O)O`, the Potency result in assay [1] and in assay [2] was “inactive” in each case.

`NS(=O)(=O)c1cc2c(cc1Cl)NCNS2(=O)=O`: the Potency result in assay [1] and in assay [2] was “inactive” each time.

For the compound `Cc1cccc(C(=O)O)c1O`, the Potency entry in assay [1] and in assay [2] was “inactive” throughout.

Consider `Cc1ccc2c(Br)cc(Br)c(O)c2n1`, for which the Potency result in assay [1] and in assay [2] was “inactive” each time.

`O=C(O)CP(=O)(O)O`: the Potency entry in assay [1] and in assay [2] was “inactive” in each case.

On to `O=C(CCCN1CC=C(n2c(=O)[nH]c3ccccc32)CC1)c1ccc(F)cc1`, for which the Potency entry in assay [1] and in assay [2] was “inactive” in each case.

Regarding `O=C(O)c1cc(=O)[nH]c(=O)[nH]1`, the Potency entry in assay [1] and in assay [2] was “inactive” each time.

Turning to `O=C1NCC2(CCN(CCc3ccccc3)CC2)O1`, the Potency result in assay [1] and in assay [2] was “inactive” in each case.

With `CCOc1ccccc1O`, the Potency entry in assay [1] and in assay [2] was “inactive” each time.

As for `CCCCCCCCCCCCCC(=O)OCC(O)CO` (centres undefined), the Potency entry in assay [1] and in assay [2] was “inactive” throughout.

Consider `NC(=O)Cn1c(=O)cc(CCN2CCN(c3nccc4sccc34)CC2)c2ccc(F)cc21`, for which the Potency result in assay [1] and in assay [2] was “inactive” each time.

Consider `CC1=CC[C@H](CC=O)C1(C)C`, for which the Potency result in assay [1] and in assay [2] was “inactive” each time.

Take `CCOC(=O)C(Br)c1ccccc1` (centres undefined): the Potency entry in assay [1] and in assay [2] was “inactive” in each case.

`CC(=O)OCCN(CCOC(C)=O)c1ccc(N=Nc2ccc([N+](=O)[O-])cc2C#N)cc1`: the Potency entry in assay [1] and in assay [2] was “inactive” throughout.

Turning to `CCOC(=O)[C@H](CCc1ccccc1)N[C@@H](C)C(=O)N(CC(=O)O)C1Cc2ccccc2C1`, the Potency entry in assay [1] and in assay [2] was “inactive” in each case.

With `O=C(O)/C=C/c1ccc(Cn2ccnc2)cc1`, the Potency entry in assay [1] and in assay [2] was “inactive” in each case.

In the case of `c1ccc2c(c1)Oc1ccccc1S2`, the Potency entry in assay [1] and in assay [2] was “inactive” in each case.

As to `CCc1oc2ccccc2c1C(=O)c1cc(I)c(O)c(I)c1`, the Potency result in assay [1] and in assay [2] was “inactive” in each case.

In the case of `CC(C)(C)C(=O)/C=C/c1ccc(Cl)cc1`, the Potency entry in assay [1] and in assay [2] was “inactive” each time.

`Cn1c(N)c(N=O)c(=O)n(C)c1=O`: the Potency entry in assay [1] and in assay [2] was “inactive” in each case.

Consider `CN1C(C(=O)Nc2ccccn2)=C(O)c2ccccc2S1(=O)=O`, for which the Potency entry in assay [1] and in assay [2] was “inactive” throughout.

With `CCCCCCCCCC(=O)OC`, the Potency result in assay [1] and in assay [2] was “inactive” in each case.

For the compound `Cc1ccc(CCn2c3c(c4cc(Cl)ccc42)CN(C)CC3)cn1`, the Potency result in assay [1] and in assay [2] was “inactive” each time.

As for `CC(C)=CCC/C(C)=C/C=N/O`, the Potency result in assay [1] and in assay [2] was “inactive” throughout.

In the case of `CCOCCOCCOC(C)=O`, the Potency entry in assay [1] and in assay [2] was “inactive” each time.

As to `Nc1ncnc2c1ncn2[C@@H]1O[C@H](CO)[C@@H](O)[C@H]1O`, the Potency result in assay [1] and in assay [2] was “inactive” in each case.

Take `NS(=O)(=O)c1cc(C(=O)NN2C[C@H]3[C@H]4CCC(C4)[C@H]3C2)ccc1Cl`: the Potency entry in assay [1] and in assay [2] was “inactive” in each case.

For the compound `O=[N+]([O-])c1ccc(O)cc1`, the Potency result in assay [1] and in assay [2] was “inactive” each time.

Regarding `Nc1ccc(S(=O)(=O)Nc2ccnn2-c2ccccc2)cc1`, the viability change, negative = cytotoxic in assay [1] is 5.89% [at 18.9 µM]. Also, in assay [2], the activity change, negative = cytotoxicity was 8.29% [at 18.9 µM].

Regarding `CCCCCOC(=O)CCC`, the Potency entry in assay [1] and in assay [2] was “inactive” throughout.

On to `c1cc(C(c2ccc(OCC3CO3)cc2)c2ccc(OCC3CO3)cc2)ccc1OCC1CO1` (centres undefined), for which the Potency entry in assay [1] and in assay [2] was “inactive” in each case.

For the compound `Oc1cc2ccccc2c2ccccc12`, the Potency in assay [1] and in assay [2] was 13.7 µM (active) each time.

With `C=CC(C)(O)CCCC(C)CCCC(C)CCCC(C)C` (centres undefined), the Potency result in assay [1] and in assay [2] was “inactive” each time.

As to `N=C(N)N`, the Potency result in assay [1] and in assay [2] was “inactive” throughout.

Turning to `C=CC(=O)NCOCC(C)C`, the Potency result in assay [1] and in assay [2] was “inactive” each time.

With `CC1=C(C(=O)O)N2C(=O)[C@@H](NC(=O)[C@H](N)c3ccc(O)cc3)[C@H]2SC1`, the Potency entry in assay [1] and in assay [2] was “inactive” throughout.

For the compound `N[C@@H](CSCCCO)C(=O)O`, the viability change, negative = cytotoxic in assay [1] was 1.17% [at 18.9 µM]. Besides, the activity change, negative = cytotoxicity in assay [2] was -12.4% [at 18.9 µM].

On to `C[Si]1(C)O[Si](C)(C)O[Si](C)(C)O[Si](C)(C)O1`, for which the Potency result in assay [1] and in assay [2] was “inactive” in each case.

Turning to `CC(C)(C)c1ccc(C=O)cc1`, the Potency result in assay [1] and in assay [2] was “inactive” in each case.

Regarding `O=C(O)/C=C(\CC(=O)O)C(=O)O`, the Potency result in assay [1] and in assay [2] was “inactive” throughout.

Take `O=Cc1c2ccccc2c(Cl)c2ccccc12`: the Potency entry in assay [1] and in assay [2] was “inactive” in each case.

Turning to `CCCCC(CC)COP(=O)(O)OCC(CC)CCCC` (centres undefined), the Potency entry in assay [1] and in assay [2] was “inactive” in each case.

Take `O=C1NC(=O)C2CC=CCC12` (centres undefined): the Potency result in assay [1] and in assay [2] was “inactive” each time.

For `CN1CCN(C)CC1`, the Potency entry in assay [1] and in assay [2] was “inactive” throughout.

Regarding `CCCCCCC=O`, the Potency result in assay [1] and in assay [2] was “inactive” in each case.

Turning to `O=C[O][Al]([O]C=O)[O]C=O`, the Potency result in assay [1] and in assay [2] was “inactive” in each case.

Consider `Clc1ccccc1C(c1ccccc1)(c1ccccc1)n1ccnc1`, for which the Potency entry in assay [1] and in assay [2] was “inactive” in each case.

Take `CC[C@@H](N)CO`: the Potency entry in assay [1] and in assay [2] was “inactive” throughout.

Regarding `CCC(C)=O`, the Potency entry in assay [1] and in assay [2] was “inactive” in each case.

`CC(C)=CC(=O)C=C(C)C`: the Potency result in assay [1] and in assay [2] was “inactive” in each case.

Turning to `COC(=O)C(C)=O`, the Potency result in assay [1] and in assay [2] was “inactive” throughout.

Consider `CCCCCCCCOCCCN`, for which the Potency result in assay [1] and in assay [2] was “inactive” each time.

For the compound `Cc1cccc(OCCOc2cccc(C)c2)c1`, the Potency result in assay [1] and in assay [2] was “inactive” in each case.
